Data as given in PubChem BioAssay AID1508615 (Milbrandt Lab, Department of Genetics, Washington …, 2020).
Among all 1,600 compounds or so, about 20 (1%) were called active.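 How the source made its calls: active means ratio of uncleaved NAD to its breakdown product ADP-ribose above 4, meaning the enzyme was inhibited; inactive means the rest.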 Only a selection was taken, and actives are over-represented in it overall.

Each compound was assayed against NAD(+) hydrolase SARM1 (Homo sapiens) (UniProt Q6SZW1) (assay: SARM1 TIR NADase inhibitors by HPLC, primary screen, cell lysate, HPLC readout (AID 1508615;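 further: substrate NAD at 5 µM with 60 min at 37 °C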)). Settings: HEK293T SAM-TIR lysate, at 5 µM, active compounds read high.
NAD(+) hydrolase SARM1 (Homo sapiens), sequence (Q6SZW1 whole entry, looked up): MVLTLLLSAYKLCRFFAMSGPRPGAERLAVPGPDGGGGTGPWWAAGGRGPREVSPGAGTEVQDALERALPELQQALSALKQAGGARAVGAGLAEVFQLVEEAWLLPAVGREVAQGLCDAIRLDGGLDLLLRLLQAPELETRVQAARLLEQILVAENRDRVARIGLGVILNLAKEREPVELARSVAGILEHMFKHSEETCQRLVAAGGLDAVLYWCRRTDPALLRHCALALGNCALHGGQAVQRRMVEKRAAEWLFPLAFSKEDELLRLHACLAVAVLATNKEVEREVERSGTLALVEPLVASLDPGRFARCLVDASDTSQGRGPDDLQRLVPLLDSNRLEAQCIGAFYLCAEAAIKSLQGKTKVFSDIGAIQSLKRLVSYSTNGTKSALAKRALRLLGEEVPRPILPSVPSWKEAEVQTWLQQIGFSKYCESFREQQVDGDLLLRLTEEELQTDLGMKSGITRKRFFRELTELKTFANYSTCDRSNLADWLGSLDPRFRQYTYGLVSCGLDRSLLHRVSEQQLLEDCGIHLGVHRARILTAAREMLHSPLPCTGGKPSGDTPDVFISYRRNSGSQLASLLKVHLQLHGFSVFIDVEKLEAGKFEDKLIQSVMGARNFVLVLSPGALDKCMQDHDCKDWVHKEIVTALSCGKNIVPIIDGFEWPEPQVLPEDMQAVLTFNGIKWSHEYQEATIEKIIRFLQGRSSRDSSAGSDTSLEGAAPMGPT

NAD/ADPR ratio, inactive:
c1ccc2c(c1)Oc1cccc3cccc-2c13 3
c1ccn(CCc2ccncc2)c1 3
Nc1ccc(Br)cc1Br 3
Oc1ccc(Cc2ccccc2Cl)c(O)c1 3
CC1(C)SC(C)(C)N(C=O)C1C(=O)O (stereo unspecified) 3
Nc1ncnc2c1ncn2C1OC(CO)C(O)C1N (stereo unspecified) 3
CC12CCC(C(=Nc3ccc(N=C4C(=O)C5(C)CCC4C5(C)C)cc3)C1=O)C2(C)C 3
Oc1ccccc1-c1nc2c3ccccc3c3ccccc3c2[nH]1 3
Clc1nc2nc3n(c2nc1Cl)CCC3 3
CCOC(=O)/C(C#N)=C/c1c[nH]c2ccccc12 3
Oc1ccc2ccc3[nH]cnc3c2c1 3
N/C(CC(=O)Nc1cc(C(F)(F)F)ccc1Cl)=N\O 3
Cc1ccc(N=Nc2c(N)nn(-c3ccccc3)c2N)cc1 3
COC(=O)C1=CC(=O)N2CCN=C2S1 3
COC(=O)Nc1csc2c1NC(=O)CCCC2 3
O=C(Nc1ccc(C(=O)O)c(O)c1)c1ccccc1 3
Nc1nc(=S)c2ncn(C3CCCC3)c2[nH]1 3
c1ccc2c(c1)cnc1ccccc12 3
Cc1oc2c(c(C)nn2-c2ccccc2)c(=O)c1Cl 3
O=C1C=C(c2ccccc2)OC(=O)C1C(=O)c1ccccc1 (stereo unspecified) 3
O=c1oc(-c2ccccc2)c(-c2ccccc2)c2ccccc12 3
O=[N+]([O-])c1cc2cccnc2c2ncccc12 3
Cn1c(=O)c2[nH]c(CCCc3ccc([N+](=O)[O-])cc3)nc2n(C)c1=O 3
Clc1ccc(SCNc2ccccc2Cl)cc1 3
O=C(Oc1ccc[nH]c1=O)c1cccc(Cl)c1 3
C#CCSc1nnnn1-c1ccc(Br)c(C)c1 3
